Experimental data as given in PubChem BioAssay AID1159580 (chemical genetic matrix, 2015).
About 2,000 (36%) of roughly 5,500 compounds were called active. About 18% were inconclusive and are not listed. No stated cut-off is given here; in the data, active means normalized growth mostly below about 0.91 (no sharp cut-off); inconclusive means no clear call, values can overlap the other calls; inactive means mostly above about 0.92. This is one part of the list.

Test: chemical genetic growth profiling, strain panel (AID 1159580);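 further: tested at 20 µM; growth read once vehicle control cultures reached saturation at 30 °C; 1 = growth at the plate median or of vehicle wells; lower values mean less growth of the strain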
Settings: S. cerevisiae deletion strains, growth OD
[1] = locus YAL040C, strain CLN3, active compounds read low
[2] = locus YDR363W, strain ESC2, active compounds read low
[3] = locus YER002W, strain NOP16, active compounds read low
[4] = locus YGR229C, strain SMI1, active compounds read low
[5] = locus YNL175C, strain NOP13, active compounds read low
[6] = locus YNL197C, strain WHI3, active compounds read low
[7] = locus YNL224C, strain SQS1, active compounds read low
[8] = locus YOR083W, strain WHI5 (second series), active compounds read low
[9] = locus YPL055C, strain LGE1, active compounds read low

Measured: normalized growth

NCCCCNS(=O)(=O)c1cccc2c(Cl)cccc12
inactive: locus YAL013W, strain DEP1, active compounds read low 1.01 | [1] 1.02 | [2] 1.01 | [3] 1.01 | locus YGR078C, strain PAC10, active compounds read low 1.01 | [4] 1.04 | locus YJR075W, strain HOC1, active compounds read low 0.989 | locus YMR263W, strain SAP30, active compounds read low 1.01 | locus YNL153C, strain GIM3, active compounds read low 0.993 | [5] 1 | [6] 1 | [7] 0.995 | [8] 1.02 | [9] 1.01

N=c1ccc2nc3c(Cl)c4c(c(Cl)c3oc-2c1S(=O)(=O)O)Nc1ccc(N)c(S(=O)(=O)O)c1O4
inactive: locus YAR019C, strain CDC15, active compounds read low 1.01 | locus YBL105C, strain PKC1, active compounds read low 1.01 | locus YBR135W, strain CKS1, active compounds read low 1.01 | locus YBR136W, strain MEC1, active compounds read low 1.01 | locus YBR160W, strain CDC28, active compounds read low 1.01 | locus YDL017W, strain CDC7, active compounds read low 1.02 | locus YDL028C, strain MPS1, active compounds read low 1.01 | locus YDL101C, strain DUN1, active compounds read low 1.01 | locus YDL108W, strain KIN28, active compounds read low 1.01 | locus YDL132W, strain cdc53, active compounds read low 1 | locus YDL214C, strain PRR2, active compounds read low 1.02 | locus YDR052C, strain DBF4, active compounds read low 1.01 | locus YDR054C, strain cdc34, active compounds read low 1 | locus YDR226W, strain ADK1, active compounds read low 0.993 | locus YDR477W, strain SNF1, active compounds read low 1.01 | locus YER123W, strain YCK3, active compounds read low 1.01 | locus YER133W, strain GLC7, active compounds read low 0.992 | locus YFL009W, strain cdc4, active compounds read low 0.997 | locus YFL029C, strain CAK1, active compounds read low 1 | locus YFR003C, strain YPI1, active compounds read low 1.01 | locus YFR019W, strain FAB1, active compounds read low 0.993 | locus YFR028C, strain CDC14, active compounds read low 1.01 | locus YGR040W, strain KSS1, active compounds read low 1.02 | locus YGR052W, strain FMP48, active compounds read low 1.09 | locus YGR092W, strain DBF2, active compounds read low 1.03 | locus YHR030C, strain SLT2, active compounds read low 0.962 | locus YHR079C, strain IRE1, active compounds read low 0.995 | locus YHR082C, strain KSP1, active compounds read low 1.16 | locus YHR205W, strain SCH9, active compounds read low 1 | locus YIL147C, strain SLN1, active compounds read low 1.01 | locus YJL095W, strain BCK1, active compounds read low 1.06 | locus YJL128C, strain PBS2, active compounds read low 1 | locus YJL157C, strain FAR1, active compounds read low 0.994 | locus YJR016C, strain ILV3, active compounds read low 1.02 | locus YJR066W, strain TOR1 (second series), active compounds read low 0.981 | locus YJR066W, strain TOR1, active compounds read low 1.14 | locus YKL048C, strain ELM1, active compounds read low 1.01 | locus YKL067W, strain YNK1, active compounds read low 1.01 | locus YKL101W, strain HSL1, active compounds read low 1.02 | locus YKL193C, strain SDS22, active compounds read low 1.01 | locus YKL203C, strain TOR2, active compounds read low 1.06 | locus YLR113W, strain HOG1, active compounds read low 1.06 | locus YLR133W, strain CKI1, active compounds read low 1.01 | locus YLR403W, strain SFP1, active compounds read low 0.975 | locus YML070W, strain DAK1, active compounds read low 1.02 | locus YMR001C, strain CDC5, active compounds read low 1.01 | locus YMR205C, strain PFK2 (second series), active compounds read low 1.02 | locus YMR277W, strain FCP1, active compounds read low 1.01 | locus YNL006W, strain LST8, active compounds read low 1 | locus YNL020C, strain ARK1, active compounds read low 1.02 | locus YNL161W, strain CBK1, active compounds read low 0.998 | locus YNL183C, strain NPR1, active compounds read low 1.11 | locus YNL207W, strain RIO2, active compounds read low 1.02 | locus YNL222W, strain SSU72, active compounds read low 1.01 | locus YNL307C, strain MCK1 (second series), active compounds read low 1.01 | locus YOL078W, strain AVO1, active compounds read low 1.01 | locus YOL136C, strain PFK27, active compounds read low 1 | locus YOR061W, strain CKA2, active compounds read low 1.02 | locus YOR119C, strain RIO1, active compounds read low 1.08 | locus YOR231W, strain MKK1, active compounds read low 1.04 | locus YOR329C, strain SCD5, active compounds read low 1.01 | locus YPL031C, strain PHO85, active compounds read low 1.01 | locus YPL153C, strain RAD53, active compounds read low 1.01 | locus YPL204W, strain HRR25, active compounds read low 1 | locus YPL209C, strain IPL1, active compounds read low 1.01 | locus YPL256C, strain CLN2, active compounds read low 0.998 | locus YPR025C, strain CCL1, active compounds read low 1.01 | locus YPR106W, strain ISR1, active compounds read low 1.02 | locus YPR111W, strain DBF20, active compounds read low 1 | strain NNK1, active compounds read low 1.03 | strain TSCII, active compounds read low 1

Cc1ccc(C(=O)O[C@H](C(=O)O)[C@H](OC(=O)c2ccc(C)cc2)C(=O)O)cc1
inactive: [1] 1.01 | locus YCL061C, strain MRC1 (second series), active compounds read low 1 | locus YDR150W, strain NUM1, active compounds read low 1.01 | [2] 1.03 | [3] 1.01 | [4] 1.01 | locus YMR307W, strain GAS1, active compounds read low 0.99 | [5] 1 | [6] 1 | [7] 1 | [8] 0.997 | [9] 0.999
